This is an account of results in PubChem BioAssay (NCI).

Among the test systems are SK-MEL-2 melanoma; EKVX NSCLC; SN12C renal; UO-31 renal; TK-10 renal; ACHN renal; A498 renal; CCRF-CEM leukemia; MOLT-4 leukemia; SR leukemia; RPMI-8226 leukemia; OVCAR-8 ovarian; OVCAR-5 ovarian; OVCAR-4 ovarian; SK-OV-3 ovarian; IGROV1 ovarian; OVCAR-3 ovarian; HS 578T breast; NCI/ADR-RES ovarian.
Holding throughout (assay): NCI-60 one-dose screen, 48 h (100 = growth as untreated, 0 = no growth, -100 = all killed)
Common to all, as to settings: 10 µM

This is part of a sample that, as a whole, favours compounds with a hit. Of some 83,000 tested, about 20% had one in any assay.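 Each cell line was grown in a 96-well plate and treated with one concentration of compound for 48 hours. Values below 10 were considered active.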 A number with no mark means an inactive call. Active and inactive are the calls of the source.

Take `CN(C)CCCOc1ccc(OCCCN(C)C)c2c1C(=O)c1ccccc1C2=O`: the growth was -53.4% (active) in the test with SK-MEL-2 melanoma; 13.6% with EKVX NSCLC; 6.55% (active) with SN12C renal; 62.7% with UO-31 renal; -6.02% (active) with TK-10 renal; 10.8% with ACHN renal. The growth was -31.9% (active) in the test with A498 renal; 2.78% (active) in the test with CCRF-CEM leukemia; 5.64% (active) in the test on MOLT-4 leukemia; 2.73% (active) in the test on SR leukemia; -20.6% (active) in the test on RPMI-8226 leukemia; 7.14% (active) in the test with OVCAR-8 ovarian. In addition, the growth in the test on OVCAR-5 ovarian is 8.93% (active); in the test with OVCAR-4 ovarian it was 2.16% (active); with SK-OV-3 ovarian, 13.8%; in the test with IGROV1 ovarian it was 3.65% (active); in the test with OVCAR-3 ovarian it was 3.4% (active); in the test with HS 578T breast, 23%. Moreover, the growth with NCI/ADR-RES ovarian is 96.1%.

Take `S=c1cnc2ccccc2[nH]1`: the growth in the test on SK-MEL-2 melanoma was 95.6%; with EKVX NSCLC, 107%; in the test with SN12C renal, 104%; with UO-31 renal, 76.6%; with TK-10 renal, 112%; in the test with ACHN renal, 101%. Further, the growth in the test on A498 renal is 99%; in the test with CCRF-CEM leukemia, 103%; in the test with MOLT-4 leukemia it was 91.7%; in the test on SR leukemia, 103%; with RPMI-8226 leukemia, 100%; with OVCAR-8 ovarian, 96.2%. Also, the growth is 104% in the test on OVCAR-5 ovarian; 105% with OVCAR-4 ovarian; 96% with SK-OV-3 ovarian; 97.2% in the test with IGROV1 ovarian; 106% with OVCAR-3 ovarian; 91.5% in the test on HS 578T breast. Besides, in the test with NCI/ADR-RES ovarian, the growth is 98.6%.

Take `COc1cc(-c2nn(-c3cccc(NC(=O)NCCNC(=O)c4ccccc4)c3)cc2-c2ccncc2)ccc1Cl`: the growth was -20.9% (active) in the test with SK-MEL-2 melanoma; 34.2% with EKVX NSCLC; 25.2% in the test with SN12C renal; 13.6% with UO-31 renal; 36.3% with TK-10 renal; 12.2% with ACHN renal. Further, the growth with A498 renal is -3.29% (active); with CCRF-CEM leukemia, 7.68% (active); with MOLT-4 leukemia, 4.74% (active); with SR leukemia, 5.61% (active); with RPMI-8226 leukemia, 5.06% (active); with OVCAR-8 ovarian, 8.83% (active). The growth in the test on OVCAR-5 ovarian is 33%; in the test on OVCAR-4 ovarian, 26.6%; in the test with SK-OV-3 ovarian, 33.6%; in the test on IGROV1 ovarian, 28.1%; with OVCAR-3 ovarian, 21.1%; in the test on HS 578T breast, 30.9%. Further, in the test on NCI/ADR-RES ovarian, the growth is 46.1%.

As to `COc1ccc2nc(-c3ccc(Cl)cc3)cc(-c3nnc(SC/C(=N\O)c4ccccc4)n3-c3ccccc3)c2c1`, the growth in the test on SK-MEL-2 melanoma was 89.9%; with EKVX NSCLC, 96.2%; with SN12C renal, 95.8%; in the test on UO-31 renal it was 78.2%; in the test with TK-10 renal, 111%; in the test on ACHN renal, 90.2%. Besides, the growth was 96.3% in the test with A498 renal; 59.3% with CCRF-CEM leukemia; 47.5% in the test with MOLT-4 leukemia; 67.1% in the test with SR leukemia; 59.7% in the test with RPMI-8226 leukemia; 82.3% in the test with OVCAR-8 ovarian. For the same compound, the growth with OVCAR-5 ovarian was 88.6%; in the test with OVCAR-4 ovarian, 84.5%; in the test on SK-OV-3 ovarian, 99.9%; in the test with IGROV1 ovarian, 105%; in the test with OVCAR-3 ovarian, 86.4%; with HS 578T breast, 92.8%. The growth in the test with NCI/ADR-RES ovarian is 88.2%.

For `CN(C)CCCSc1ccccc1NC1=C(Cl)C(=O)C(Nc2ccccc2SCCCN(C)C)=C(Cl)C1=O`, the growth in the test on SK-MEL-2 melanoma is 43.8%; in the test on EKVX NSCLC, 67.5%; in the test with SN12C renal, -61.2% (active); in the test with UO-31 renal it was 35%; in the test with TK-10 renal it was 13.8%; in the test with ACHN renal, -20.6% (active). Besides, the growth with A498 renal was 105%; in the test with CCRF-CEM leukemia it was -15.2% (active); in the test on MOLT-4 leukemia it was -34% (active); with SR leukemia, 2.97% (active); in the test with RPMI-8226 leukemia it was 45.8%; in the test on OVCAR-8 ovarian it was -26.5% (active). Besides, the growth in the test on OVCAR-5 ovarian was 33.4%; in the test on OVCAR-4 ovarian, -95.3% (active); in the test with SK-OV-3 ovarian, 93.6%; with IGROV1 ovarian it was -63.5% (active); in the test with OVCAR-3 ovarian, -93% (active); with HS 578T breast it was 87.1%. Further, the growth in the test with NCI/ADR-RES ovarian was 72.4%.

`N#CCc1csc(Cc2ccccc2)n1`: the growth in the test with SK-MEL-2 melanoma is 101%; in the test on EKVX NSCLC it was 105%; with SN12C renal, 101%; in the test with UO-31 renal, 88.7%; with TK-10 renal, 89.9%; with ACHN renal, 109%. Further, the growth with A498 renal is 103%; in the test with CCRF-CEM leukemia, 94.2%; with MOLT-4 leukemia it was 101%; with SR leukemia, 98.6%; with RPMI-8226 leukemia, 99%; in the test with OVCAR-8 ovarian it was 106%. Besides, the growth in the test with OVCAR-5 ovarian was 110%; in the test on OVCAR-4 ovarian it was 121%; with SK-OV-3 ovarian, 104%; in the test with IGROV1 ovarian it was 108%; with OVCAR-3 ovarian it was 106%; in the test on HS 578T breast it was 99.1%. For the same compound, the growth in the test with NCI/ADR-RES ovarian is 97.3%.

`COC1OC(COS(=O)OC)C(O)C(O)C1OS(=O)OC` (configuration not stated): the growth in the test on SK-MEL-2 melanoma was 112%; in the test with EKVX NSCLC, 103%; with SN12C renal, 106%; in the test with UO-31 renal, 88.8%; in the test with TK-10 renal, 88.6%; in the test with ACHN renal, 106%. Moreover, the growth in the test on A498 renal was 116%; in the test on CCRF-CEM leukemia, 101%; in the test with MOLT-4 leukemia, 92.1%; with SR leukemia, 80%; with RPMI-8226 leukemia it was 99.7%; in the test on OVCAR-8 ovarian, 114%. The growth is 90.5% in the test with OVCAR-5 ovarian; 116% in the test with OVCAR-4 ovarian; 104% in the test with SK-OV-3 ovarian; 97.7% in the test with IGROV1 ovarian; 106% with OVCAR-3 ovarian; 102% in the test with HS 578T breast. Besides, the growth in the test on NCI/ADR-RES ovarian is 98.1%.

With `Cc1c(Cl)cccc1NC(=O)CN1CCOCC1`, the growth in the test on SK-MEL-2 melanoma was 93.5%; in the test on EKVX NSCLC, 102%; with SN12C renal, 99.9%; with UO-31 renal, 83.8%; in the test on TK-10 renal it was 84.4%; in the test with ACHN renal it was 109%. For the same compound, the growth is 101% in the test on A498 renal; 97.2% in the test on CCRF-CEM leukemia; 82.3% with MOLT-4 leukemia; 86.1% with SR leukemia; 101% with RPMI-8226 leukemia; 106% in the test with OVCAR-8 ovarian. Besides, the growth in the test on OVCAR-5 ovarian is 111%; with OVCAR-4 ovarian, 93.9%; with SK-OV-3 ovarian, 97.1%; in the test with IGROV1 ovarian, 110%; in the test with OVCAR-3 ovarian, 107%; with HS 578T breast, 92.3%. Further, the growth in the test with NCI/ADR-RES ovarian was 100%.
